Assay results from PubChem BioAssay (NCATS).
Where “and” joins values, the source holds several entries; their conditions need not be identical. Equal entries are not always repeated. Inconclusive results are not listed. Entries that show only a call come without a potency. The source holds several records for some structures; these can differ, active in one and inactive in another. Calls of active or inactive are those of the source. Unless noted, the call rests on the fitted dose curve; in most records, active means well fitted curve in the direction sought with a large enough effect; inconclusive means small, poorly fitted or top-dose-only effect, or another doubt; inactive means no such curve, though single readings can be large; an effect the other way counts as inactive or inconclusive.

Columns and labels:
[1] = Cell Viability - N2a (AID 540); conditions: N2a mouse neuroblastoma cell viability; activity change, negative = cytotoxicity: at 92.2 µM (top of the series);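 further: cells exposed to compound for 40 h at 37 °C; nearly all actives have a fitted effect of over 45% in size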; further: potency means the concentration at half of the fitted maximal effect
Method in brief: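 Cytotoxicity was scored as loss of cellular ATP in N2a cells, a mouse neuroblastoma line. Compounds are applied in a qHTS concentration series for 40 hr at 37 °C.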

[2] = Cell Viability - NIH 3T3 (AID 541); conditions: NIH 3T3 cell viability, qHTS; activity change, negative = cytotoxicity: at 92.2 µM (top of the series);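 further: cells exposed to compound for 40 hours; nearly all actives have a fitted effect of over 25% in size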; further: potency means the concentration at half of the fitted maximal effect
Method in brief: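 Cells seeded at 1000/well, rested 5 hr at 37 °C, then dosed and incubated 40 hr at 37 °C. CellTiter-Glo added, 20 min room temperature, luminescence read. AC50 by Hill fit.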

[3] = Cell Viability - HUV-EC-C (AID 542);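 further: cells exposed to compound for 40 hours; nearly all actives have a fitted effect of over 35% in size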; further: potency means the concentration at half of the fitted maximal effect
Method in brief: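 Cells were seeded at 1000 per well and incubated 5 hr at 37 °C before compound addition. After 40 hr at 37 °C, CellTiter-Glo reagent was added for 20 min and luminescence read. AC50 values came from Hill-equation modelling.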

[4] = Cell Viability - SH-SY5Y (AID 544); conditions: SH-SY5Y neuroblastoma cell viability; viability change, negative = cytotoxic: at 92.2 µM (top of the series);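 further: cells exposed to compound for 40 hours; nearly all actives have a fitted effect of over 55% in size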; further: potency means the concentration at half of the fitted maximal effect
Method in brief: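 Cells were plated at 1500 per well and allowed 5 hr at 37 °C. Compounds were added across a concentration range and incubated 40 hr at 37 °C. CellTiter-Glo was added for 20 min at room temperature before luminescence reading.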

[5] = Cellular Toxicity (caspase-3) HepG2 (AID 654);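 further: cells exposed to compound for 16 hours before reading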
Method in brief: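 Caspase 3/7 activation in HepG2 is measured as rising luminescence after a 16 hr treatment at 37 °C. Values are scaled between DMSO basal and 100 uM tamoxifen, and AC50 is fitted with the Hill equation.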

[6] = Cellular Toxicity (caspase-3) SHSY5Y (AID 657);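 further: cells exposed to compound for 16 hours at 37 °C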
Method in brief: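 Readout: caspase-cleaved peptide-aminoluciferin substrate driving luciferase light in SH-SY5Y neuroblastoma cells after 16 h treatment. Response normalized to DMSO and 10 uM staurosporine controls.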

[7] = Cellular Toxicity (caspase-3) BJ (AID 658);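 further: cells exposed to compound for 16 hours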
Method in brief: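 Caspase-Glo 3/7 luminescence, read 1 hr after reagent at room temperature, in normal BJ fibroblasts exposed 16 hours at 37 °C. AC50 values from Hill-equation concentration-response, scaled between DMSO basal and 10 uM staurosporine as 100%.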

[8] = Cellular Toxicity (caspase-3) Mesangial (AID 660); conditions: Potency: caspase-3 activation;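 further: combined caspase 3 and 7 activity read by Caspase-Glo luminescence; cells exposed to compound for 16 h before the caspase read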
Method in brief: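 Seed cells derived from normal human renal glomeruli, incubate 5 h, add compounds across concentrations and incubate 16 h at 37 °C. Caspase 3/7 activation is then quantified by luciferase light, with AC50 derived by Hill modeling.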

[9] = Cellular Toxicity (caspase-3) SK-N-SH (AID 661);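 further: cells exposed to compound for 16 hours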
Method in brief: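 Cells were seeded and incubated 5 hr at 37 °C, dosed with compound over a concentration range for 16 hr, then given Caspase-Glo 3/7 reagent for 1 hr at room temperature before luminescence reading.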

[10] = Cellular Toxicity (caspase-3) Hek293 (AID 664); conditions: HEK293 caspase-3 activation, DMSO = 0%, 100 µM tamoxifen = 100%; at 92.2 µM (top of the series);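 further: cells exposed to compound for 16 h at 37 °C before readout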
Method in brief: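 qHTS, HEK293 (human embryonic kidney), 16 h cpd exposure in complete medium. Caspase-3/7 activation = luminescence increase; normalized to DMSO/100 uM tamoxifen; Hill-fit AC50.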

[11] = Cellular Toxicity (caspase-3) NIH 3T3 (AID 666);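 further: caspase signal read after 16 h compound exposure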
Method in brief: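 Cells were plated at 1000 per well and incubated 5 hr at 37°C, then compound was added for 16 hr. Caspase-Glo 3/7 reagent followed for 20 min at room temperature before luminescence was read.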

[12] = Cell Viability - LYMP1-002 - Assay at 16 hr (AID 948); further: potency means the concentration at half of the fitted maximal effect
Method in brief: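 In this qHTS, lymphoblastoid LYMP1-002 cells (human) receive compounds for 16 hr at 37 C. Viability is taken from CellTiter-Glo ATP luminescence, and AC50 derives from standard Hill fits.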

[13] = Cell Viability - LYMP1-003 - Assay at 40 hr (AID 964); further: nearly all actives have a fitted effect of over 60% in size; further: potency means the concentration at half of the fitted maximal effect
Method in brief: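 Luminescent ATP signal (CellTiter-Glo) served as the viability read-out after 40 hr compound treatment of human lymphoblastoid LYMP1-003 cells at 37 C. Decreases in ATP were fitted with the Hill equation to give AC50.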

[14] = Cell Viability - LYMP2-019 (AID 973);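 further: cells exposed to compound for 24 h at 37 °C; nearly all actives have a fitted effect of over 55% in size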; further: potency means the concentration at half of the fitted maximal effect
Method in brief: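 Cytotoxicity is scored as a concentration-dependent drop in cellular ATP after cells (2500/well) receive compound for 24 hr at 37 C. Tetraoctylammonium bromide serves as positive control.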

[15] = Cell Viability - LYMP2-023 (AID 975);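 further: cells exposed to compound for 24 hours at 37 °C; nearly all actives have a fitted effect of over 55% in size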; further: potency means the concentration at half of the fitted maximal effect;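 on activity change, negative = cytotoxicity: cellular ATP measured by luciferase luminescence as viability proxy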
Method in brief: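 Steps: seed 2500 human lymphoblastoid cells per well, incubate 5 hr at 37 C, add compound for 24 hr at 37 C, add CellTiter-Glo, hold 30 min at room temperature, read luminescence. AC50 derived by Hill modelling.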

[16] = Cell Viability - LYMP2-016 (AID 984);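 further: cells exposed to compound for 24 hours at 37 °C; nearly all actives have a fitted effect of over 55% in size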; further: potency means the concentration at half of the fitted maximal effect
Method in brief: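 Concentration-dependent ATP depletion measured in LYMP2-016 lymphoblastoid cells, 24 h, 37 C; luciferase-based luminescent detection; Hill-equation AC50.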

[17] = Cell Viability - LYMP2-018 (AID 985);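 further: compound exposure lasted 24 hr at 37 °C; nearly all actives have a fitted effect of over 50% in size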; further: potency means the concentration at half of the fitted maximal effect
Method in brief: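 Seed 2500 lymphoblastoid cells per well, incubate 5 hr at 37 C, add compound and incubate 24 hr at 37 C, add CellTiter-Glo, wait 30 min at room temperature, then read luminescence.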

[18] = Cell Viability - LYMP1-002 - Assay at 40 hr (AID 994); further: nearly all actives have a fitted effect of over 60% in size; further: potency means the concentration at half of the fitted maximal effect
Method in brief: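 Cells are plated at 2500 per well and rested 5 hr at 37 C. Compounds are added and incubated 40 hr at 37 C. CellTiter-Glo reagent is added for 30 min at room temperature before luminescence is read.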

[19] = qHTS assay for small molecule agonists of the antioxidant response element (ARE) signaling pathway measured by Nrf2-dependant transcriptional activity (AID 720636; active means well fitted curve in the direction sought with a large enough effect in the repeat runs; an effect the other way counts as inactive or inconclusive; further: potency means the concentration at half of the fitted maximal effect;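 on activation: HepG2 cells with an ARE-driven luciferase reporter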)
Method in brief: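 HepG2 ARE-luc reporter line, 1% dialyzed FBS; 6 hr attachment at 37 C, compound pinned in, 16 hr at 37 C/5% CO2; ONE-Glo, 30 min RT, luminescence read.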

[20] = qHTS assay for cell viability of the p53RE-bla HCT-116 cell line (AID 743292); further: nearly all actives have a fitted effect of over 55% in size; further: potency means the concentration at half of the fitted maximal effect
Method in brief: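 Luminescent ATP quantitation (CellTiter-Glo) served as the viability read-out; reagent was added after 16 h compound exposure at 37 C and read after 30 min at room temperature. Cells: p53RE-bla HCT-116, 4,000 per well.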

O=C(O)C1C(C(=O)O)C2(Cl)C(Cl)=C(Cl)C1(Cl)C2(Cl)Cl (stereo not drawn)
activity change, negative = cytotoxicity [1]: 14.3% (inactive)
Potency [2]: inactive
Potency [3]: inactive
Potency [4]: inactive
outcome [5]: inactive
Potency [6]: inactive
outcome [7]: inactive
Potency [8]: inactive
outcome [9]: inactive
caspase-3 activation [10]: 1.7% (inactive)
outcome [11]: inactive
Potency [12]: inactive
Potency [13]: inactive
Potency [14]: inactive
Potency [15]: inactive
Potency [16]: inactive
Potency [17]: inactive
Potency [18]: inactive
Potency [19]: inactive
Potency [20]: inactive

O=C(CCl)c1ccccc1
activity change, negative = cytotoxicity [1]: -113% (active)
Potency [2]: 15.8 µM (active)
Potency [4]: 7.94 µM (active)
outcome [5]: inactive
Potency [6]: inactive
outcome [7]: inactive
Potency [8]: inactive
outcome [9]: inactive
caspase-3 activation [10]: -9.68% (inactive)
outcome [11]: inactive
Potency [12]: 79.4 µM (active)
Potency [14]: 10 µM (active)
Potency [15]: 12.6 µM (active)
Potency [16]: 10 µM (active)
Potency [17]: 10 µM (active)
Potency [18]: inactive
Potency [19]: inactive
Potency [20]: inactive

CC(C)CC(C)Nc1ccc(Nc2ccccc2)cc1 (stereo not drawn)
activity change, negative = cytotoxicity [1]: -118% (active)
activity change, negative = cytotoxicity [2]: -113% (active)
Potency [3]: 25.1 µM (active)
Potency [4]: 25.1 µM (active)
outcome [5]: inactive
Potency [6]: inactive
outcome [7]: inactive
Potency [8]: inactive
outcome [9]: inactive
caspase-3 activation [10]: 12.2% (inactive)
Potency [12]: 50.1 µM (active)
Potency [13]: 31.6 µM (active)
Potency [14]: 39.8 µM (active)
Potency [15]: 50.1 µM (active)
Potency [16]: 50.1 µM (active)
Potency [17]: 31.6 µM (active)
Potency [18]: 31.6 µM (active)
Potency [20]: inactive

C[C@@H]1CC[C@@]2(OC1)O[C@H]1[C@@H](O)[C@H]3[C@@H]4CC[C@H]5C[C@@H](O[C@@H]6O[C@H](CO)[C@H](O[C@@H]7O[C@H](CO)[C@@H](O)[C@H](O[C@@H]8OC[C@@H](O)[C@H](O)[C@H]8O)[C@H]7O[C@@H]7O[C@H](CO)[C@@H](O)[C@H](O[C@@H]8O[C@H](CO)[C@@H](O)[C@H](O)[C@H]8O)[C@H]7O)[C@H](O)[C@H]6O)[C@H](O)C[C@]5(C)[C@H]4CC[C@]3(C)[C@H]1[C@@H]2C
Potency [1]: 31.6 µM (active)
Potency [2]: 31.6 µM (active)
Potency [3]: 25.1 µM (active)
Potency [4]: 15.8 µM (active)
outcome [5]: inactive
Potency [6]: inactive
outcome [7]: inactive
Potency [8]: inactive
outcome [9]: inactive
caspase-3 activation [10]: -8.63% (inactive)
outcome [11]: inactive
Potency [12]: 10 µM (active)
Potency [13]: 7.94 µM (active)
Potency [14]: 12.6 µM (active)
Potency [15]: 25.1 µM (active)
Potency [16]: 25.1 µM (active)
Potency [17]: 25.1 µM (active)
Potency [18]: 7.94 µM (active)
Potency [19]: inactive
Potency [20]: 35.5 µM (active)

[CH3][Hg][Cl]
Potency [1]: 10 µM (active)
Potency [2]: 0.0316 µM (active)
Potency [3]: 15.8 µM (active)
Potency [4]: 2.51 µM (active)
outcome [5]: inactive
outcome [7]: inactive
outcome [9]: inactive
caspase-3 activation [10]: -9.46% (inactive)
Potency [12]: 39.8 µM (active)
Potency [13]: 50.1 µM (active)
Potency [14]: 5.01 µM (active)
Potency [15]: 5.01 µM (active)
Potency [16]: 3.98 µM (active)
Potency [17]: 3.16 µM (active)

Nc1ccccc1C(=O)OCCc1ccccc1
activity change, negative = cytotoxicity [1]: -14.5% (inactive)
Potency [3]: inactive
Potency [4]: inactive
outcome [5]: inactive
Potency [6]: inactive
outcome [7]: inactive
Potency [8]: inactive
outcome [9]: inactive
caspase-3 activation [10]: -6.67% (inactive)
Potency [12]: inactive
Potency [13]: inactive
Potency [14]: inactive
Potency [15]: inactive
Potency [16]: inactive
Potency [17]: inactive
Potency [18]: inactive
Potency [20]: inactive

O=C1C2(Cl)C3(Cl)C4(Cl)C(Cl)(Cl)C5(Cl)C3(Cl)C1(Cl)C5(Cl)C24Cl (stereo not drawn)
Potency [1]: 31.6 µM (active) and 39.8 µM (active)
activity change, negative = cytotoxicity [2]: -136% (active) and -122% (active)
Potency [3]: 31.6 µM (active) and 63.1 µM (active)
Potency [4]: 31.6 µM (active)
viability change, negative = cytotoxic [4]: -93.4% (active)
Potency [6]: inactive
outcome [9]: inactive
caspase-3 activation [10]: 112% (active) and 177% (active)
outcome [11]: inactive
Potency [12]: 39.8 µM (active)
Potency [13]: 25.1 µM (active) and 50.1 µM (active)
Potency [14]: 50.1 µM (active)
Potency [15]: 50.1 µM (active)
Potency [17]: 50.1 µM (active)
Potency [18]: 25.1 µM (active) and 50.1 µM (active)
Potency [19]: inactive
Potency [20]: 70.8 µM (active) and inactive

CC(=O)[O-].CC(=O)[O-].O.O.[Cd+2]
activity change, negative = cytotoxicity [1]: -111% (active)
activity change, negative = cytotoxicity [2]: -127% (active)
Potency [3]: inactive
outcome [5]: inactive
Potency [6]: inactive
outcome [7]: inactive
Potency [8]: inactive
outcome [9]: inactive
caspase-3 activation [10]: 4.76% (inactive)
outcome [11]: inactive
Potency [12]: inactive
Potency [14]: inactive
Potency [15]: inactive
Potency [16]: inactive
Potency [17]: inactive
Potency [18]: inactive
Potency [19]: 0.841 µM (active)
Potency [20]: inactive

Oc1c(Br)c(Br)c(Br)c(Br)c1Br
activity change, negative = cytotoxicity [1]: -118% (active)
Potency [2]: inactive
Potency [3]: inactive
outcome [5]: inactive
Potency [6]: inactive
outcome [7]: inactive
Potency [8]: inactive
outcome [9]: inactive
outcome [11]: inactive
Potency [12]: inactive
Potency [13]: inactive
Potency [14]: inactive
Potency [15]: inactive
Potency [16]: inactive
Potency [17]: inactive
Potency [18]: inactive
Potency [19]: inactive
Potency [20]: inactive

CCCCCCCCn1sccc1=O
activity change, negative = cytotoxicity [1]: -113% (active)
Potency [2]: 12.6 µM (active)
Potency [3]: 25.1 µM (active)
Potency [4]: 3.98 µM (active)
outcome [5]: inactive
Potency [6]: inactive
outcome [7]: inactive
outcome [9]: inactive
caspase-3 activation [10]: -9.61% (inactive)
outcome [11]: inactive
Potency [12]: 15.8 µM (active)
Potency [13]: 25.1 µM (active)
Potency [14]: 3.98 µM (active)
Potency [15]: 6.31 µM (active)
Potency [16]: 6.31 µM (active)
Potency [17]: 5.01 µM (active)
Potency [18]: 15.8 µM (active)
Potency [20]: inactive

C(=NC1CCCCC1)=NC1CCCCC1
Potency [1]: 10 µM (active)
Potency [2]: 1 µM (active)
Potency [3]: inactive
Potency [4]: inactive
outcome [5]: inactive
Potency [6]: inactive
outcome [7]: inactive
Potency [8]: inactive
outcome [9]: inactive
outcome [11]: inactive
Potency [12]: inactive
Potency [13]: inactive
Potency [18]: inactive
Potency [19]: inactive
Potency [20]: inactive
